Common to all, as to experiment: protein-binding microarray (PBM); PBM: ~300 nM protein, 6 mM HEPES pH 7.8, 80 mM KCl, 0.5 mM EDTA, 0.5 mM EGTA, 6% glycerol, 35 ng/ul poly-dIdC, 1% milk, 1 h, room temperature; Ap Aiptasia and Nv Nematostella (sea anemones) / Co Capsaspora / Aq Amphimedon (sponge) / Dm Drosophila / Hu human; RHD is the Rel homology domain; high values mean tight binding
Common to all, as to conditions: dsDNA, one strand shown

One experiment deals with T1, GST-Ap-NF-kB RHD (Exaiptasia pallida (Aiptasia), UniProt A0A913YAJ5 2-422).
T1 sequence: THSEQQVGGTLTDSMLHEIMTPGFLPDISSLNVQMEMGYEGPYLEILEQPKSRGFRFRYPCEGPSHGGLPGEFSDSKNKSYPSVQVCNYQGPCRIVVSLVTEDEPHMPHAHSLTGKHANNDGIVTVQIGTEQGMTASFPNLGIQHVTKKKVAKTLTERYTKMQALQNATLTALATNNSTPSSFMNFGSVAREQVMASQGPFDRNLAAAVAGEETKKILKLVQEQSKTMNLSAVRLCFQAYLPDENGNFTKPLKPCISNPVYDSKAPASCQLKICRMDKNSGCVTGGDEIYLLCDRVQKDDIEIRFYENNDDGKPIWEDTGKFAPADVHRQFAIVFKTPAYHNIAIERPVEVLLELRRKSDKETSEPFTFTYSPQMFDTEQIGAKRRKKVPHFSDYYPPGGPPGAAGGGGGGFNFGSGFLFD

For experiment [1], the target named is T2, GST-Nv-NF-kB (Cys allele) (Nematostella vectensis, UniProt E5G601 2-411).
T2 sequence: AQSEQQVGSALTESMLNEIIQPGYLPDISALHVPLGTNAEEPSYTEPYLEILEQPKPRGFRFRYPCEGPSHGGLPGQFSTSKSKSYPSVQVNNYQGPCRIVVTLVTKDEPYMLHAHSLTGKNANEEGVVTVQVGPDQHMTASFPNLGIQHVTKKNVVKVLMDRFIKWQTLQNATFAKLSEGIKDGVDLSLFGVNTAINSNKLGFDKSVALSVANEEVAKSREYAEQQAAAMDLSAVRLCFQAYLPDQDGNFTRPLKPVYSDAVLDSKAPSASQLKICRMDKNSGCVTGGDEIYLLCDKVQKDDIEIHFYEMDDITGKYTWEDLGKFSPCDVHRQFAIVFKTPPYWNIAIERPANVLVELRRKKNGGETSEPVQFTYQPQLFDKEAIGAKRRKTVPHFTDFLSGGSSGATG

The target in experiment [2] is T3, GST-Nv-NF-kB (Ser allele) (Nematostella vectensis, UniProt A7UNT2 2-411).
T3 sequence: T2 sequence with Q21R, C66S, S207N, E215Q, V217A, E225K, A268E, D399E

In another experiment the target is T4, GST-Co-NF-kB (Capsaspora owczarzaki, UniProt F1ARL5 200-546).
T4 sequence: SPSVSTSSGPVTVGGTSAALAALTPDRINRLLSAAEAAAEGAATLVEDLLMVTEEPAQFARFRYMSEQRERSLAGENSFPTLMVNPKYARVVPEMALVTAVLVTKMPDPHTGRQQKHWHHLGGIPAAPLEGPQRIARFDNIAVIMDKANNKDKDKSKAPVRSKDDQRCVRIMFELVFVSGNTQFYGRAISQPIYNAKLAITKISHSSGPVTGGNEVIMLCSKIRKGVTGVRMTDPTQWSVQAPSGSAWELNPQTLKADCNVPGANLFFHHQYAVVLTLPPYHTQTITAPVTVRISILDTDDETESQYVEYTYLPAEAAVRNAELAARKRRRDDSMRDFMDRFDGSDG

A further experiment addresses T5, GST-Dm-Relish (Drosophila melanogaster, UniProt Q94527 99-473).
T5 sequence: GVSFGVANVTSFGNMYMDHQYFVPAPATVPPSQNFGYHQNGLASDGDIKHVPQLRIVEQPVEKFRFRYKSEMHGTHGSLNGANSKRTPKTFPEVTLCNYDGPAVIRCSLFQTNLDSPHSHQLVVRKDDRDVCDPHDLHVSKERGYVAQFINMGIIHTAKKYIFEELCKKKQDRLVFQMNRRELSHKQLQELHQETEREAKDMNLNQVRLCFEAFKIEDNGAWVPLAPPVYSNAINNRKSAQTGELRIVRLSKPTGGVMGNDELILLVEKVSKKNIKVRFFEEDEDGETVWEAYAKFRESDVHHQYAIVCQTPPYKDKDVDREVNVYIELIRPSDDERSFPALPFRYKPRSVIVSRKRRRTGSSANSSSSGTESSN

In another experiment the target is T6, GST-Aq-NF-kB (Amphimedon queenslandica, UniProt A9Y5G7 2-389).
T6 sequence: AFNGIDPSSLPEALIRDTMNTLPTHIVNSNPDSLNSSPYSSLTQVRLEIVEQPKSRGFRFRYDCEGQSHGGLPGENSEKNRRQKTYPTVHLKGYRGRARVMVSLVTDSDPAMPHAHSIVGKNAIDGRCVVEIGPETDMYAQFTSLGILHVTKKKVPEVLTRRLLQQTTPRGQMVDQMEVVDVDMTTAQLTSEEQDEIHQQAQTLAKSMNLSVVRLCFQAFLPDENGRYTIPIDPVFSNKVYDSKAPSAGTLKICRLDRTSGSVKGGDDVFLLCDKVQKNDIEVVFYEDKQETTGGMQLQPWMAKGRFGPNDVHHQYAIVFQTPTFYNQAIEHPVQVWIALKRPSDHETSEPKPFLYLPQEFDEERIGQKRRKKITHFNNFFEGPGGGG

For another experiment, the target named is GST-Hu-p50 (Homo sapiens, UniProt P19838 7-356).
GST-Hu-p50, sequence (P19838 7-356): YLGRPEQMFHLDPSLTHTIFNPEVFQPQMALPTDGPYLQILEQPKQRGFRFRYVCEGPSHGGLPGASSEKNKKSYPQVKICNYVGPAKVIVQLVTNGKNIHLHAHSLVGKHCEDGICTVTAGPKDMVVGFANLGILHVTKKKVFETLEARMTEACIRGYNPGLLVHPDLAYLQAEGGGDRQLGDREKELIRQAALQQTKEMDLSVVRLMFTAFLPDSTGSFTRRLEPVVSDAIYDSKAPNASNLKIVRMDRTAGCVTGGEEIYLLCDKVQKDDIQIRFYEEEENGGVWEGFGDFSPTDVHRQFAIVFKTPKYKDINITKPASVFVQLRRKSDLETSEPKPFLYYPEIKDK

Substitutions are numbered along the chain they refer to.

Regarding “CCGATTAACATCACGGAAATCCCTGATGTTAATCGGGTCTTGATTCGCTTGACGCTGCTG”, the binding signal with GST-Ap-NF-kB RHD amounted to 4.3 z-score; in experiment [1], 3.8 z-score; in experiment [2], 2.78 z-score; in the experiment with GST-Co-NF-kB, 1.09 z-score; with GST-Dm-Relish it was 6.96 z-score; with GST-Aq-NF-kB, 6.11 z-score. In the experiment with GST-Hu-p50, this sequence displayed a binding signal of 3.58 z-score.

As to “CCGATTAACATCAAGATTTCCCATGATGTTAATCGGGTCTTGATTCGCTTGACGCTGCTG”, the binding signal with GST-Ap-NF-kB RHD turned out to be 2.43 z-score; in experiment [1], 4.42 z-score; in experiment [2] it was 4.61 z-score; in the experiment with GST-Co-NF-kB, 4.11 z-score; with GST-Dm-Relish, 2.29 z-score; with GST-Aq-NF-kB, 3.35 z-score. This sequence also returned a binding signal in the experiment with GST-Hu-p50 of 3.33 z-score.

“CCGATTAACATCAGGGGGTGGTATGATGTTAATCGGGTCTTGATTCGCTTGACGCTGCTG”: the binding signal stood at 3.21 z-score in the experiment with GST-Ap-NF-kB RHD; 2.77 z-score in experiment [1]; 3.98 z-score in experiment [2]; 2.91 z-score with GST-Co-NF-kB; 2.01 z-score in the experiment with GST-Dm-Relish; 3.38 z-score with GST-Aq-NF-kB. In the experiment with GST-Hu-p50, the binding signal is 3.67 z-score.

For “CCGATTAACATCAAGGTTTCCCCTGATGTTAATCGGGTCTTGATTCGCTTGACGCTGCTG”, the binding signal with GST-Ap-NF-kB RHD was 7.4 z-score; in experiment [1] it was 8.19 z-score; in experiment [2], 10.3 z-score; with GST-Co-NF-kB it was 8.15 z-score; with GST-Dm-Relish it was 7.08 z-score; with GST-Aq-NF-kB, 6.28 z-score. The binding signal with GST-Hu-p50 was determined as 6.46 z-score.

On to “CCGATTAACATCAGGGGAGTTTATGATGTTAATCGGGTCTTGATTCGCTTGACGCTGCTG”, for which the binding signal with GST-Ap-NF-kB RHD turned out to be 8.25 z-score; in experiment [1] it was 6.72 z-score; in experiment [2], 7.68 z-score; with GST-Co-NF-kB it was 4.75 z-score; with GST-Dm-Relish, 6.12 z-score; with GST-Aq-NF-kB, 6.08 z-score. The sequence also yielded a binding signal in the experiment with GST-Hu-p50 of 5.95 z-score.

In the case of “CCGATTAACATCAGGGACTCCCCTGATGTTAATCGGGTCTTGATTCGCTTGACGCTGCTG”, the binding signal came to 11.3 z-score with GST-Ap-NF-kB RHD; 9.16 z-score in experiment [1]; 7.65 z-score in experiment [2]; 4.68 z-score in the experiment with GST-Co-NF-kB; 10.3 z-score in the experiment with GST-Dm-Relish; 9.57 z-score with GST-Aq-NF-kB. For the same sequence, the binding signal with GST-Hu-p50 is 6.03 z-score.

Regarding “CCGATTAACATCAGGGGGCACCCTGATGTTAATCGGGTCTTGATTCGCTTGACGCTGCTG”, the binding signal with GST-Ap-NF-kB RHD was determined as 5.39 z-score; in experiment [1], 3.36 z-score; in experiment [2], 2.57 z-score; with GST-Co-NF-kB it was 2.17 z-score; with GST-Dm-Relish, 3.84 z-score; with GST-Aq-NF-kB, 5.62 z-score. In the experiment with GST-Hu-p50, this sequence came in with a binding signal of 3.84 z-score.

Turning to “CCGATTAACATCAAATAGTCCCCTGATGTTAATCGGGTCTTGATTCGCTTGACGCTGCTG”, the binding signal was determined as 7.11 z-score with GST-Ap-NF-kB RHD; 7.06 z-score in experiment [1]; 6.71 z-score in experiment [2]; 4.46 z-score with GST-Co-NF-kB; 5.51 z-score with GST-Dm-Relish; 6.32 z-score with GST-Aq-NF-kB. The binding signal in the experiment with GST-Hu-p50 turned out to be 5.39 z-score.

In the case of “CCGATTAACATCAAGGGAAGTCCTGATGTTAATCGGGTCTTGATTCGCTTGACGCTGCTG”, the binding signal is 3.99 z-score with GST-Ap-NF-kB RHD; 4.16 z-score in experiment [1]; 2.7 z-score in experiment [2]; 1.08 z-score with GST-Co-NF-kB; 7.26 z-score with GST-Dm-Relish; 5.77 z-score with GST-Aq-NF-kB. For the same sequence, the binding signal with GST-Hu-p50 worked out at 2.73 z-score.

“CCGATTAACATCAAAAATTCCCTTGATGTTAATCGGGTCTTGATTCGCTTGACGCTGCTG”: the binding signal with GST-Ap-NF-kB RHD amounted to 6.05 z-score; in experiment [1], 9.28 z-score; in experiment [2], 8.71 z-score; in the experiment with GST-Co-NF-kB, 4.19 z-score; with GST-Dm-Relish, 7.19 z-score; with GST-Aq-NF-kB, 7.62 z-score. In addition, the binding signal with GST-Hu-p50 was found to be 6.22 z-score.

Regarding “CCGATTAACATCAGGGGGGACTATGATGTTAATCGGGTCTTGATTCGCTTGACGCTGCTG”, the binding signal with GST-Ap-NF-kB RHD was 5.46 z-score; in experiment [1], 5.17 z-score; in experiment [2], 4.88 z-score; in the experiment with GST-Co-NF-kB it was 5.47 z-score; in the experiment with GST-Dm-Relish it was 4.09 z-score; with GST-Aq-NF-kB, 4.64 z-score. Further, the binding signal with GST-Hu-p50 turned out to be 3.99 z-score.

(Values after paper PMC5700166.)
